Experimental data: PubChem BioAssay (EPA / NIEHS)
Calls of active or inactive are those of the source. Rule for the calls: active = hit-call score of the fitted dose curve at least 0.9, where 1 is the maximum; inactive = score below 0.9.

read-out: Plasminogen activator inhibitor-1 (PAI1), SERPINE1 (gene 5054); test: BSK_hDFCGF_PAI1: BioMAP Diversity Plus: hDFCGF Assay for Plasminogen activator inhibitor-1 (PAI1) Biomarker Activity (AID 2283066); settings: primary human foreskin fibroblasts; actives raise or lower the signal
How it was run: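 Human skin fibroblast cultures receive chemical for 24 h before PAI-1 is measured by ELISA; signal changes are fitted bidirectionally against DMSO-treated wells.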

E-selectin (Homo sapiens), sequence (P16581 whole entry, looked up): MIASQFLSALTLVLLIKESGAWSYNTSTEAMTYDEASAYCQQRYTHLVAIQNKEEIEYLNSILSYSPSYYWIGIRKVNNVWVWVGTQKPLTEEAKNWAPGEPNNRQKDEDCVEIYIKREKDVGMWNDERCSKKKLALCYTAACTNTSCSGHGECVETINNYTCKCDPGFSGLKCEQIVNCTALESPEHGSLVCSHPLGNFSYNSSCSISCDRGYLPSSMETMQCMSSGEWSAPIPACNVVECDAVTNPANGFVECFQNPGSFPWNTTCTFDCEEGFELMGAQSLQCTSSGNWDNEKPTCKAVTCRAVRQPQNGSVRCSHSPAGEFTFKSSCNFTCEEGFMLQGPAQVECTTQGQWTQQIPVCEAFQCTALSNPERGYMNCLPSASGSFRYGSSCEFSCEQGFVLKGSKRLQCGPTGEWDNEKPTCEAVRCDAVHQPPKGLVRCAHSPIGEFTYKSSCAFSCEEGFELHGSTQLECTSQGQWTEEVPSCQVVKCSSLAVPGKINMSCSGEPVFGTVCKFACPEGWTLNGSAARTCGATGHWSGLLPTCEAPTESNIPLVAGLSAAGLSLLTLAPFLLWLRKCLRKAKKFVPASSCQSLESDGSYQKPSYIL

| SMILES | AC50 | outcome |
| --- | --- | --- |
| CCCCCCC(O)CCCCCCCCCCC(=O)OC (stereo not given) | 6.22 µM (active) |  |
| CCC(C)=NO |  | inactive |
| Cc1cc(-n2nc3ccc(Cl)cc3n2)c(O)c(C(C)(C)C)c1 |  | inactive |
| Oc1cccc2ccccc12 |  | inactive |
| CN(C)c1ccc(C(c2ccccc2)c2ccc(N(C)C)cc2)cc1 |  | inactive |
| CC[N+](CC)(CC(=O)Nc1c(C)cccc1C)Cc1ccccc1 (tested in a mixture with another compound) |  | inactive |

read-out: Intercellular Adhesion Molecule 1 (ICAM1), ICAM1 (gene 3383); test: BSK_KF3CT_ICAM1: BioMAP Diversity Plus: KF3CT Assay for Intercellular Adhesion Molecule 1 (ICAM1) Biomarker Activity (AID 2283067); settings: primary human keratinocytes with fibroblasts; actives raise or lower the signal
How it was run: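 Dose the keratinocyte/fibroblast co-culture, wait 24 h, measure ICAM-1 by ELISA, then fit increases or decreases against DMSO. Cytotoxicity is checked in parallel cultures by SRB total-protein staining.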

| SMILES | outcome |
| --- | --- |
| CCCCCCC(O)CCCCCCCCCCC(=O)OC (stereo not given) | inactive |
| CCC(C)=NO | inactive |
| Cc1cc(-n2nc3ccc(Cl)cc3n2)c(O)c(C(C)(C)C)c1 | inactive |
| Oc1cccc2ccccc12 | inactive |
| CN(C)c1ccc(C(c2ccccc2)c2ccc(N(C)C)cc2)cc1 | inactive |
| CC[N+](CC)(CC(=O)Nc1c(C)cccc1C)Cc1ccccc1 (tested in a mixture with another compound) | inactive |

read-out: Interferon-gamma inducible Protein 10 (IP10), CXCL10 (gene 3627); test: BSK_KF3CT_IP10: BioMAP Diversity Plus: KF3CT Assay for Interferon-gamma inducible Protein 10 (IP10) Biomarker Activity (AID 2283068); settings: primary human keratinocytes with fibroblasts; actives raise or lower the signal
How it was run: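 Human keratinocyte plus foreskin fibroblast primary co-culture exposed to test chemical for 24 h; IP-10 measured by ELISA. Concentration-response fitted bidirectionally against DMSO control as baseline.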

| SMILES | outcome |
| --- | --- |
| CCCCCCC(O)CCCCCCCCCCC(=O)OC (stereo not given) | inactive |
| CCC(C)=NO | inactive |
| Cc1cc(-n2nc3ccc(Cl)cc3n2)c(O)c(C(C)(C)C)c1 | inactive |
| Oc1cccc2ccccc12 | inactive |
| CN(C)c1ccc(C(c2ccccc2)c2ccc(N(C)C)cc2)cc1 | inactive |
| CC[N+](CC)(CC(=O)Nc1c(C)cccc1C)Cc1ccccc1 (tested in a mixture with another compound) | inactive |

read-out: not listed separately; test: BSK_KF3CT_SRB: Viability Assessment in the BioMAP Diversity Plus: KF3CT Assay (AID 2283069); settings: primary human keratinocytes with fibroblasts;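 note: total protein by sulforhodamine B staining as a cytotoxicity measure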
How it was run: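 Cytotoxicity was gauged by SRB staining (0.1% SRB, 10% TCA fixation, 560 nm) of parallel cultures at 24 h. The cells were primary human skin keratinocytes co-cultured with fibroblasts, and activity was fitted in both directions against DMSO.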

| SMILES | outcome |
| --- | --- |
| CCCCCCC(O)CCCCCCCCCCC(=O)OC (stereo not given) | inactive |
| CCC(C)=NO | inactive |
| Cc1cc(-n2nc3ccc(Cl)cc3n2)c(O)c(C(C)(C)C)c1 | inactive |
| Oc1cccc2ccccc12 | inactive |
| CN(C)c1ccc(C(c2ccccc2)c2ccc(N(C)C)cc2)cc1 | inactive |
| CC[N+](CC)(CC(=O)Nc1c(C)cccc1C)Cc1ccccc1 (tested in a mixture with another compound) | inactive |

read-out: Interleukin-1 alpha (IL1a), IL1A (gene 3552); test: BSK_KF3CT_IL1a: BioMAP Diversity Plus: KF3CT Assay for Interleukin-1 alpha (IL1a) Biomarker Activity (AID 2283070); settings: primary human keratinocytes with fibroblasts; actives raise or lower the signal
How it was run: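 IL-1a was detected by ELISA 24 h after chemical treatment of a co-culture of human skin keratinocytes and foreskin fibroblasts. Gain or loss of signal was fitted against the DMSO baseline.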

| SMILES | outcome |
| --- | --- |
| CCCCCCC(O)CCCCCCCCCCC(=O)OC (stereo not given) | inactive |
| CCC(C)=NO | inactive |
| Cc1cc(-n2nc3ccc(Cl)cc3n2)c(O)c(C(C)(C)C)c1 | inactive |
| Oc1cccc2ccccc12 | inactive |
| CN(C)c1ccc(C(c2ccccc2)c2ccc(N(C)C)cc2)cc1 | inactive |
| CC[N+](CC)(CC(=O)Nc1c(C)cccc1C)Cc1ccccc1 (tested in a mixture with another compound) | inactive |

read-out: TIMP metallopeptidase inhibitor 2 (TIMP2), TIMP2 (gene 7077); test: BSK_KF3CT_TIMP2: BioMAP Diversity Plus: KF3CT Assay for TIMP metallopeptidase inhibitor 2 (TIMP2) Biomarker Activity (AID 2283071); settings: primary human keratinocytes with fibroblasts; actives raise or lower the signal
How it was run: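 Measurements come from ELISA detection of TIMP-2 at 24 hours in a dosed human keratinocyte and foreskin fibroblast co-culture. DMSO serves as negative control and baseline.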

| SMILES | outcome |
| --- | --- |
| CCCCCCC(O)CCCCCCCCCCC(=O)OC (stereo not given) | inactive |
| CCC(C)=NO | inactive |
| Cc1cc(-n2nc3ccc(Cl)cc3n2)c(O)c(C(C)(C)C)c1 | inactive |
| Oc1cccc2ccccc12 | inactive |
| CN(C)c1ccc(C(c2ccccc2)c2ccc(N(C)C)cc2)cc1 | inactive |
| CC[N+](CC)(CC(=O)Nc1c(C)cccc1C)Cc1ccccc1 (tested in a mixture with another compound) | inactive |

read-out: Transforming growth factor beta 1 (TGFb1), TGFB1 (gene 7040); test: BSK_KF3CT_TGFb1: BioMAP Diversity Plus: KF3CT Assay for Transforming growth factor beta 1 (TGFb1) Biomarker Activity (AID 2283072); settings: primary human keratinocytes with fibroblasts; actives raise or lower the signal
How it was run: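 TGF-b1 ELISA on a 24 h dosed co-culture of human keratinocytes and foreskin fibroblasts; cytotoxicity tracked in parallel cultures by SRB staining.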

| SMILES | outcome |
| --- | --- |
| CCCCCCC(O)CCCCCCCCCCC(=O)OC (stereo not given) | inactive |
| CCC(C)=NO | inactive |
| Cc1cc(-n2nc3ccc(Cl)cc3n2)c(O)c(C(C)(C)C)c1 | inactive |
| Oc1cccc2ccccc12 | inactive |
| CN(C)c1ccc(C(c2ccccc2)c2ccc(N(C)C)cc2)cc1 | inactive |

read-out: Matrix Metallopeptidase 9 (MMP9), MMP9 (gene 4318); test: BSK_KF3CT_MMP9: BioMAP Diversity Plus: KF3CT Assay for Matrix Metallopeptidase 9 (MMP9) Biomarker Activity (AID 2283074); settings: primary human keratinocytes with fibroblasts; actives raise or lower the signal;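 for AC50: MMP9 protein level quantified by ELISA in the co-culture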
How it was run: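 MMP-9 quantified by ELISA after 24 h chemical treatment of primary human skin keratinocyte/fibroblast co-cultures; gain or loss fitted against DMSO, with parallel SRB staining (0.1% SRB, 560 nm) for overt cytotoxicity.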

| SMILES | outcome | AC50 |
| --- | --- | --- |
| CCCCCCC(O)CCCCCCCCCCC(=O)OC (stereo not given) | inactive |  |
| CCC(C)=NO | inactive |  |
| Cc1cc(-n2nc3ccc(Cl)cc3n2)c(O)c(C(C)(C)C)c1 | inactive |  |
| Oc1cccc2ccccc12 | inactive |  |
| CN(C)c1ccc(C(c2ccccc2)c2ccc(N(C)C)cc2)cc1 |  | 13.6 µM (active) |
| CC[N+](CC)(CC(=O)Nc1c(C)cccc1C)Cc1ccccc1 (tested in a mixture with another compound) | inactive |  |

read-out: urokinase plasminogen activator (uPA), PLAU (gene 5328); test: BSK_KF3CT_uPA: BioMAP Diversity Plus: KF3CT Assay for urokinase plasminogen activator (uPA) Biomarker Activity (AID 2283075); settings: primary human keratinocytes with fibroblasts; actives raise or lower the signal
How it was run: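 ELISA read-out of uPA 24 h after dosing human skin keratinocytes co-cultured with foreskin fibroblasts. Signal change fitted both ways relative to DMSO; sulforhodamine B on parallel cultures marks overt cytotoxicity.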

| SMILES | outcome |
| --- | --- |
| CCCCCCC(O)CCCCCCCCCCC(=O)OC (stereo not given) | inactive |
| CCC(C)=NO | inactive |
| Cc1cc(-n2nc3ccc(Cl)cc3n2)c(O)c(C(C)(C)C)c1 | inactive |
| Oc1cccc2ccccc12 | inactive |
| CN(C)c1ccc(C(c2ccccc2)c2ccc(N(C)C)cc2)cc1 | inactive |
| CC[N+](CC)(CC(=O)Nc1c(C)cccc1C)Cc1ccccc1 (tested in a mixture with another compound) | inactive |

read-out: CD40, CD40 (gene 958); test: BSK_LPS_CD40: BioMAP Diversity Plus: LPS Assay for CD40 Biomarker Activity (AID 2283076); settings: primary human HUVEC with PBMC; actives raise or lower the signal
How it was run: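 CD40 signal, measured by ELISA, is fitted in both directions relative to DMSO vehicle. The system is an LPS-driven human vascular primary co-culture of endothelial cells and PBMC, sampled 24 h after compound addition.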

| SMILES | outcome | AC50 |
| --- | --- | --- |
| CCCCCCC(O)CCCCCCCCCCC(=O)OC (stereo not given) | inactive |  |
| CCC(C)=NO | inactive |  |
| Cc1cc(-n2nc3ccc(Cl)cc3n2)c(O)c(C(C)(C)C)c1 | inactive |  |
| Oc1cccc2ccccc12 | inactive |  |
| CN(C)c1ccc(C(c2ccccc2)c2ccc(N(C)C)cc2)cc1 |  | 20 µM (active) |
| CC[N+](CC)(CC(=O)Nc1c(C)cccc1C)Cc1ccccc1 (tested in a mixture with another compound) | inactive |  |

read-out: E-selectin (Homo sapiens) (UniProt P16581); test: BSK_LPS_Eselectin: BioMAP Diversity Plus: LPS Assay for Eselectin Biomarker Activity (AID 2283077); settings: primary human HUVEC with PBMC; actives raise or lower the signal
How it was run: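 Signal of E-selectin, detected by ELISA, served as the endpoint; cells were umbilical vein endothelium with PBMC, read 24 h after treatment. DMSO defined baseline, and both increases and decreases were fitted.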

| SMILES | outcome | AC50 |
| --- | --- | --- |
| CCCCCCC(O)CCCCCCCCCCC(=O)OC (stereo not given) | inactive |  |
| CCC(C)=NO | inactive |  |
| Cc1cc(-n2nc3ccc(Cl)cc3n2)c(O)c(C(C)(C)C)c1 | inactive |  |
| Oc1cccc2ccccc12 | inactive |  |
| CN(C)c1ccc(C(c2ccccc2)c2ccc(N(C)C)cc2)cc1 |  | 15.6 µM (active) |
| CC[N+](CC)(CC(=O)Nc1c(C)cccc1C)Cc1ccccc1 (tested in a mixture with another compound) | inactive |  |
